FLuc inh – blocks Photinus pyralis firefly luciferase activity | P08659 | purified firefly luciferase, luminescence, 8 min | Potency, µM (top dose mostly 57.1 µM), for inactives: top-dose activity change, negative = inhibition, hits mostly inhibitors | 72,000 tested, 2.2% active; note: nearly all actives have a fitted effect of over 40% in size
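Firefly luciferase (PKLight detection mix) with 10 uM ATP in pH 7.2 imidazole buffer (KCl, MgCl2, Tween 20, BSA). Compounds tested across a concentration series (qHTS). Luminescence read after 8 min at ambient temperature.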
Bst PK mod – pyruvate kinase (B. stearothermophilus) modulation; purified pyruvate kinase, luminescence ATP production; ribose 5-phosphate activator present at AC10; Potency, µM; 51,000 tested, 1.2% active; in the data active = potency below about 11 µM; inconclusive = mostly about 12 µM to 25 µM;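 the screen sought inhibitors and activators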;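 note: scaled between full activation by ribose 5 phosphate and full inhibition by luteolin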
ERK AVP inh – blocks ERK signaling stimulated by vasopressin; HEK293-V1b, vasopressin-stimulated pERK AlphaScreen; Potency, µM (doses to about 57.5 µM), inactives show top-dose activity, negative = inhibition, actives largely listed as inhibitors; 72,000 tested, 0.99% active; AID 995; note: nearly all actives have a fitted effect of over 55% in size
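qHTS, compounds titrated on V1b-expressing HEK293 cells. Preincubation 30 min at 37C, vasopressin 25 nM for 5 min, lysis 10 min, bead incubation 5 hr at room temperature.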
Tau filament bind – binders of human tau filaments. recombinant tau filaments, thioflavin S fluorescence, 15 h; filaments grown with octadecylsulfate alongside compound. Potency, µM (titrated, usually from 57.1 µM), without a hit: at the highest dose activity change, negative = inhibition. 71,000 tested, 2% active. AID 596;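 note: actives lower thioflavin S fluorescence by blocking filaments or displacing dye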
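His-tagged recombinant human tau (exons 2, 3, 10; 1 uM final) fibrillized with 30 uM sodium octadecylsulfate, 15 h at 37 C, in pH 7.4 HEPES buffer with 10 uM thioflavine S and 5 mM DTT. Reduced ThS fluorescence (450/510 nm) marks activity.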
Hsp90 Hop PPI – changes Hsp90-Hop TPR2A binding signal, up or down. AlphaScreen TPR2A-His6 binding biotin-Hsp90 C-terminal peptide. Potency, µM (titrated, usually from 57 µM), inactives show at the top dose activity change, negative = inhibition. 71,000 tested, 0.44% active. AID 595; active = well fitted curve in either direction with a large enough effect; inconclusive = small, poorly fitted or top-dose-only effect, or another doubt
15-hLO inh – 15-hLO (ALOX15) enzyme inhibition | purified 15hLO-1, xylenol orange hydroperoxide absorbance | P16050 | Potency, µM (titrated, usually from 57.1 µM), for the others: top-dose activity change, negative = inhibition, most hits filed as inhibitors | 74,000 tested, 1.4% active; note: nearly all actives have a fitted effect of over 55% in size
Target sequence (P16050 whole entry, looked up): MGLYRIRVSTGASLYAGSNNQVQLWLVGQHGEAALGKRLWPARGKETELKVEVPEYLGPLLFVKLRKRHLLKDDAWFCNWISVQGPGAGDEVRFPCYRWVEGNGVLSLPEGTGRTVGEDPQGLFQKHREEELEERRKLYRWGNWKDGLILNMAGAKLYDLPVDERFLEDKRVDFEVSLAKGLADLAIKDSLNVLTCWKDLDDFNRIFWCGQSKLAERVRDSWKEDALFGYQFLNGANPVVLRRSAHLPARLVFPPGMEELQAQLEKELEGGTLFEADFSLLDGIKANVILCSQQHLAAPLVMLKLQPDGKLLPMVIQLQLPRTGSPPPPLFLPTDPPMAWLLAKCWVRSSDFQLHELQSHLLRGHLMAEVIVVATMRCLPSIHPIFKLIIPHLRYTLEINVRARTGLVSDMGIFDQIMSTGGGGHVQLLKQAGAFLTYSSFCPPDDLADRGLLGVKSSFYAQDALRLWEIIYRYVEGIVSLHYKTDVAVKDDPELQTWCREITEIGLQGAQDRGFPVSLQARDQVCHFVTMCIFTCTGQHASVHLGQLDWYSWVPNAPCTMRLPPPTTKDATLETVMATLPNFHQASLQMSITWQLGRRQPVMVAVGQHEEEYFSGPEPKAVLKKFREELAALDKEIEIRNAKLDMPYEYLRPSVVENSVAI
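40 nM 15hLO-1 + cpd, 15 min RT; start w/ 50 uM AA (final), 6 min RT; stop/detect w/ 200 uM XO + 300 uM Fe(II) in 50 mM H2SO4, 30 min; A573/A405. Buffer 25 mM Hepes pH 7.5, 0.01% Triton X-100. No-enzyme wells as negative control.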
* = called active by the depositor; i = inactive; ? = inconclusive; . = no result given; [ ] = remark or other dose. A selection: hits, their analogues and other compounds. The true share with any hit is near 6.1%. Unless noted, calls come from the whole dose curve; as a rule, active = well fitted curve in the direction sought with a large enough effect; inconclusive = small, poorly fitted or top-dose-only effect, or another doubt; inactive = no such curve, though single readings can be large; an effect the other way counts as inactive or inconclusive. Unless noted, % is set by controls: 0 for no effect and ±100 for the full control effect; potency is the fitted concentration of half-maximal effect.

SMILES	FLuc inh	Bst PK mod	ERK AVP inh	Tau filament bind	Hsp90 Hop PPI	15-hLO inh
COc1ccc(-c2noc(-c3cccc(Cl)c3)n2)cc1OC	1.4%	>57	9.4%	-9.6%	0.0%	2.2%
COc1ccc(C(=O)N2CCC3(CCCN(Cc4ccccc4OC)C3)CC2)cc1	0.1%[11.4 µM]	.	-5.8%	-2.4%	-1.0%	-0.3%
COc1cccc2cc(-c3cn4cccc(C)c4n3)c(=O)oc12	-7.1%	>57	-27.3%	-6.2%	6.4%	6.0%
CO[C@@H]1COC(=O)[C@H]2CCCN2C(=O)[C@@H](C)COC(=O)[C@H](COCc2ccccc2)NC(=O)C/C=C\[C@H]1C	0.6%[11.4 µM]	.	10.8%[11.5 µM]	.	.	3.4%[11.4 µM]
CCCCn1c(NCc2ccccc2O)nc2ccccc21	-12.6%	.	25.1µM*	4.4%	-2.1%[2.3 µM]	-12.6%
CO/N=C(/C)CCC(=O)OC[C@@H]1O[C@H](c2ccccc2)C=C[C@@H]1Oc1ccc(OC)cc1	0.2%[11.4 µM]	.	5.4%[11.5 µM]	.	.	0.7%[11.4 µM]
CCN(CC)c1ccc(NC(=O)c2cncc(Br)c2)cc1	-25.0%	>57	?	20µM*	-28.8%	-7.8%
CN(C)c1ccc(NC(=O)Nc2cccc(Cl)c2)cc1	10µM*	.	-16.3%	5.01µM*	-29.0%	-13.9%
Cc1nnc(SCc2cnc(-c3ccc(C(C)C)cc3)s2)n1C	0.501µM*	0.559*	28.0%	9.6%	-7.0%	15.8%
O=C(c1ccco1)N1CCC2(CCCN(C(c3ccccc3)c3ccccc3)C2)CC1	-0.2%[11.4 µM]	.	-22.0%	37.2%	-23.4%	-11.2%
CCOC(=O)Cc1csc(NC(=O)c2csc3c2CCCC3)n1	15.8µM*	i	?	15.0%	-0.2%	?
COc1ccc(-c2cc(C(F)(F)F)nc(N3CCN(C)CC3)n2)cc1	0.8%	>57	-21.6%	166.6%	-3.6%	?
O=C(c1ccccc1)c1ccc(N2CCOCC2)c(F)c1	?	.	?	-22.1%	2.8%	31.6µM*
O=C(CSc1nnnn1-c1cccc2c1CCCC2)N1CCOCC1	-0.9%	10.6*	2.7%	-3.6%	-6.7%	3.1%
COc1cccc(-c2cncnc2NCc2cccnc2)c1	0.6%[2.29 µM]	.	-22.2%	-1.1%	-11.0%	15.8µM*
CN1CCN(C2=C(Cl)C(=O)N(C3CCCCC3)C2=O)CC1	0.7%	>57	-24.1%	15.8µM*	-5.1%	-13.5%
COc1cc(NC(=O)c2csc3c2CCCC3)ncn1	12.6µM*	>57	6.9%	21.4%	3.8%	-0.2%
COC(=O)C1=C(C)NC(C)=C([N+](=O)[O-])[C@H]1c1ccccc1C(F)(F)F	-0.6%	.	3.8%	31.6µM*	-7.0%	-5.3%[25.6 µM]
C=CCOC(=O)C(C(C)=O)C(NC(=O)OC)c1cccc(F)c1 (stereo not given)	.	.	7.3%[11.5 µM]	.	.	6.4%[11.4 µM]
COc1ccccc1-c1nnc(SCC(=O)NC2CCCCC2)o1	-1.9%	.	-7.4%	4.0%	-3.6%	-3.2%
COCC(=O)N1CCC2(CC1)CCN(c1ccncc1)CC2	-0.3%[11.4 µM]	.	-18.7%	17.5%	-0.7%	6.2%
COC(=O)c1ccc(C(/C=C/[C@@H](C)C(=O)NCc2cc(C)n(C)n2)NC(=O)OCc2ccccc2)cc1 (stereo not given in full)	.	.	2.3%	22.5%	-1.8%	-5.1%
Cc1nc(N)sc1-c1csc(N(C)c2ccc(O)cc2)n1	12.6µM*	i	?	?	-23.8%	-19.1%
O=C(Nc1cccc(F)c1)N1CCCC2(CCN(S(=O)(=O)c3ccccc3)CC2)C1	1.9%[11.4 µM]	.	23.5%	-3.3%	-3.0%	5.7%
Cc1cccn2c(=O)c3cc(C(=O)NC(C)C)c(=N)n(Cc4ccncc4)c3nc12	-0.7%	>57	-10.2%	34.8%	-4.8%	-1.6%
SMILES	FLuc inh	Bst PK mod	ERK AVP inh	Tau filament bind	Hsp90 Hop PPI	15-hLO inh
COc1ccc2[nH]c(=O)c(CN(Cc3ccccc3OC)Cc3nnnn3CC3CCCO3)cc2c1 (stereo not given)	-4.1%	>57	7.7%	96.5%	-3.1%	20µM*
O=C(Nc1ccc(Br)cn1)c1ccc2nccnc2c1	-18.6%	.	-11.6%	15.8µM*	-2.6%	-15.6%
O=c1c(-c2cccs2)nc2cnc(Oc3ccccc3)nc2n1C1CC1	0.5%[11.4 µM]	.	35.3%	43.4%	20µM*	-26.8%
C/C(N)=C(/C#N)C(=O)CSc1nnc(Nc2cccc(C)c2C)s1	-3.4%	i	13.4%	-3.7%	-4.6%	-17.2%
CNc1ncncc1-c1ccccc1OC	0.3%[2.29 µM]	.	23.2%	-20.6%	-0.5%	-0.6%
CCn1c(NCc2c[nH]c3ccccc23)nc2ccccc21	-20.1%	>57	-1.0%	-19.5%	-3.8%	-17.8%
CCOc1cccc(-c2cc(C(=O)N/N=C/c3cccc(OC)c3O)[nH]n2)c1	.	.	.	.	.	7.2%
CCn1cc(C(=O)O)c(=O)c2ccc(Cc3ccccc3)nc21	2.9%	.	.	-3.1%	-10.6%	.
FC(F)(F)c1ccccc1-c1cc(N2CCNCC2)ncn1	0.3%[2.29 µM]	.	-3.6%	3.3%	1.0%	-0.4%
COc1ccc(NC(=O)N2CC3(CCN(C(=O)c4cnccn4)CC3)C2)cc1	-0.1%[11.4 µM]	.	6.1%	-1.4%	-2.2%	1.3%
CC(=O)NC(C)C(=O)OCC(=O)Nc1ccc(Br)cc1 (stereo not given)	-1.8%	.	5.0%	3.5%	-0.9%	3.2%
O=C(O)[C@@H]1CCCN1Cc1cc2ccccc2c2ccccc12	0.0%[11.4 µM]	.	-9.2%[11.5 µM]	2.7%[11.4 µM]	-1.4%[11 µM]	1.3%[11.4 µM]
COc1ccc(C2CC(=O)N3CN(c4ccc(C)c(Cl)c4)CSC3=C2C#N)cc1OC (stereo not given)	-12.9%	.	-11.7%	-14.1%	-7.4%	3.16µM*

Compound activity as filed in PubChem.
